Test results: publication PMC7862700, “An all-to-all approach to the identification of sequence-specific readers for epigenetic DNA modifications on cytosine”

Target: T1, GABPA (Homo sapiens, UniProt Q06546 1-454)
T1 sequence: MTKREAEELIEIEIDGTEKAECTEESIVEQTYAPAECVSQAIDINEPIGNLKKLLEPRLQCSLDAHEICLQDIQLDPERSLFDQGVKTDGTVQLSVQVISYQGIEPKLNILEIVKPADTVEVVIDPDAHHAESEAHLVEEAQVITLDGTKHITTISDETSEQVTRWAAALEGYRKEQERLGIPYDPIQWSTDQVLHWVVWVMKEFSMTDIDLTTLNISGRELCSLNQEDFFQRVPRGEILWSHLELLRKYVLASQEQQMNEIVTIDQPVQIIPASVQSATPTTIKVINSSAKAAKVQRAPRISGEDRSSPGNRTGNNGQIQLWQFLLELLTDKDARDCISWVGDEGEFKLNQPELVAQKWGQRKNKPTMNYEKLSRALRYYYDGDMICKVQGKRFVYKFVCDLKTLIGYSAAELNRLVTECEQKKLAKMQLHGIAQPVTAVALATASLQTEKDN
Assay: DAPPL (digital affinity profiling via proximity ligation, sequencing); 10 mM Tris-HCl pH 7.5, 50 mM NaCl, 1 mM DTT, 4% glycerol, room temperature, 30 min; GST-TFs on glutathione beads, 16-mer random dsDNA library, 0.1% formaldehyde crosslink after washing; high values mean tight binding
Conditions: protein: recombinant; tags: N-terminal GST; dsDNA, one strand shown
Summary of the method: (§1)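 Human transcription factors were made in yeast as GST fusions, captured on glutathione beads and barcoded with DNA. With a tag-only sample included, the pool was incubated with 200 nmole of a random double-stranded 16-mer DNA library in Tris/NaCl/DTT/glycerol buffer at room temperature for 30 min, then crosslinked with 0.1% formaldehyde after washing, ligated by proximity, amplified and sequenced. For binding signal, each hexamer's read frequency for a factor is divided by its frequency for the tag-only sample.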

Row | Sequence | binding signal
1 | AGGCCT | 1.08 fold enrichment (6-mer frequency, TF over GST control)
2 | TGCGTC | 1.01 fold enrichment (6-mer frequency, TF over GST control)
3 | CGGCAC | 1.03 fold enrichment (6-mer frequency, TF over GST control)

Target: T2, EHF (Homo sapiens, UniProt Q9NZC4 1-300)
T2 sequence: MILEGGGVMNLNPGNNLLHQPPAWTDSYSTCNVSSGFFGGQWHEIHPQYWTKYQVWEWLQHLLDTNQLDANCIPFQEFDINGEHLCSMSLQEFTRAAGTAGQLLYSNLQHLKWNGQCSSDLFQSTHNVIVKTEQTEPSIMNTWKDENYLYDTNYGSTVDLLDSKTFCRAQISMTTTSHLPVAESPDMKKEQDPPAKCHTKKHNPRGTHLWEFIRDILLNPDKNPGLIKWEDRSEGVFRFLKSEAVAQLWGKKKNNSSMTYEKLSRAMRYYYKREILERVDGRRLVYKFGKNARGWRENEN
Assay: as above
Conditions: protein: recombinant; tags: N-terminal GST; dsDNA, one strand shown
Summary of the method: as §1

Row | Sequence | binding signal
4 | GCGGCT | 1.02 fold enrichment (6-mer frequency, TF over GST control)
5 | AAGGTC | 1.08 fold enrichment (6-mer frequency, TF over GST control)
6 | CATCGT | 1 fold enrichment (6-mer frequency, TF over GST control)

Target: SPIB (Homo sapiens, UniProt Q01892 1-262)
Assay: as above
Conditions: protein: recombinant; tags: N-terminal GST; dsDNA, one strand shown
Summary of the method: as §1

SPIB, sequence (Q01892 whole entry): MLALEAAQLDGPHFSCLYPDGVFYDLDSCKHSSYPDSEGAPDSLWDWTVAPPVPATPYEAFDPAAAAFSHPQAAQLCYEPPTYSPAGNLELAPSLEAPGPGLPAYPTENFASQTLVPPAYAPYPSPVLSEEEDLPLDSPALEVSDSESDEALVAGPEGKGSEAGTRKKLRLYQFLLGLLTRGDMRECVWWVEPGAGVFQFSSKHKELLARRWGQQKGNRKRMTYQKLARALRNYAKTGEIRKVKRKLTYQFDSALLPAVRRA

Row | Sequence | binding signal
7 | CATCGT | 1.05 fold enrichment (6-mer frequency, TF over GST control)
8 | AGTTTA | 1.04 fold enrichment (6-mer frequency, TF over GST control)
9 | CGGCAC | 1.03 fold enrichment (6-mer frequency, TF over GST control)
10 | TGAAGG | 1 fold enrichment (6-mer frequency, TF over GST control)

Target: T3, ELK3 (Homo sapiens, UniProt P41970 1-407)
T3 sequence: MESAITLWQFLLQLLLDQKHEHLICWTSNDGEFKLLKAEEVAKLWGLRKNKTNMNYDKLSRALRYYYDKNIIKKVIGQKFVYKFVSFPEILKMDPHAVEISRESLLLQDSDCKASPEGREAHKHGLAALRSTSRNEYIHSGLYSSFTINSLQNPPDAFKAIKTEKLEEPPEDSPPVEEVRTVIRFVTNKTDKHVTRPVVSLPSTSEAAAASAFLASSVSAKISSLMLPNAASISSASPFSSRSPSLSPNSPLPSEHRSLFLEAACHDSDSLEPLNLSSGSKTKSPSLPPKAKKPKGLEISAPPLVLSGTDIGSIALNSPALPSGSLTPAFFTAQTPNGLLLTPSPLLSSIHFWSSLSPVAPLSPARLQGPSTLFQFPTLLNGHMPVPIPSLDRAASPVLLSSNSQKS
Assay: as above
Conditions: protein: recombinant; tags: N-terminal GST; dsDNA, one strand shown
Summary of the method: as §1

Row | Sequence | binding signal
11 | AGGCCT | 1.01 fold enrichment (6-mer frequency, TF over GST control)
12 | AGGCTA | 1.05 fold enrichment (6-mer frequency, TF over GST control)
13 | AGTTTA | 1.03 fold enrichment (6-mer frequency, TF over GST control)
14 | TGGGCG | 1.01 fold enrichment (6-mer frequency, TF over GST control)

Target: T4, ETV2 (Homo sapiens, UniProt O00321 1-342)
T4 sequence: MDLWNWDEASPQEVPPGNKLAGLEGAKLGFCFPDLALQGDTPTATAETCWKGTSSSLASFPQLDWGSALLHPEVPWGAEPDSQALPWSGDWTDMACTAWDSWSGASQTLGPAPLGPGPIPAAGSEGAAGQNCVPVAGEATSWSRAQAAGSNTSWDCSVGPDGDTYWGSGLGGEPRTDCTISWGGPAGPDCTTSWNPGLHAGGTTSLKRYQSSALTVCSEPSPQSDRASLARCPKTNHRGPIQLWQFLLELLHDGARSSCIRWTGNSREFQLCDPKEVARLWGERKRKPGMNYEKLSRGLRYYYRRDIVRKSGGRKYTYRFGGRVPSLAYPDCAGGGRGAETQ
Assay: as above
Conditions: protein: recombinant; tags: N-terminal GST; dsDNA, one strand shown
Summary of the method: as §1

Row | Sequence | binding signal
15 | ACTGGG | 1.03 fold enrichment (6-mer frequency, TF over GST control)
16 | GCGGCT | 1.08 fold enrichment (6-mer frequency, TF over GST control)
17 | GTATCG | 1.09 fold enrichment (6-mer frequency, TF over GST control)
18 | AGCCAT | 1.02 fold enrichment (6-mer frequency, TF over GST control)
19 | AGGCCT | 1.01 fold enrichment (6-mer frequency, TF over GST control)
20 | GCGACG | 1.15 fold enrichment (6-mer frequency, TF over GST control)
21 | TGCGTC | 1.04 fold enrichment (6-mer frequency, TF over GST control)
22 | CTGGGA | 1.01 fold enrichment (6-mer frequency, TF over GST control)
23 | AGGCTA | 1 fold enrichment (6-mer frequency, TF over GST control)
24 | AAGGTC | 1.06 fold enrichment (6-mer frequency, TF over GST control)
25 | GTTCAG | 1.01 fold enrichment (6-mer frequency, TF over GST control)
26 | CATCGT | 1.01 fold enrichment (6-mer frequency, TF over GST control)
27 | CCGTTA | 1.05 fold enrichment (6-mer frequency, TF over GST control)
28 | ACCCGT | 1 fold enrichment (6-mer frequency, TF over GST control)
29 | AGCAAG | 1.02 fold enrichment (6-mer frequency, TF over GST control)
30 | GGCATA | 1.05 fold enrichment (6-mer frequency, TF over GST control)
31 | GATAAC | 1.08 fold enrichment (6-mer frequency, TF over GST control)
32 | CGGACC | 1.02 fold enrichment (6-mer frequency, TF over GST control)
33 | TCGTCG | 1.05 fold enrichment (6-mer frequency, TF over GST control)
34 | GACCGA | 1.04 fold enrichment (6-mer frequency, TF over GST control)
35 | TTGGGA | 1.03 fold enrichment (6-mer frequency, TF over GST control)
36 | AGCCCA | 1.04 fold enrichment (6-mer frequency, TF over GST control)
37 | TGGGCG | 1 fold enrichment (6-mer frequency, TF over GST control)
38 | TGAAGG | 1 fold enrichment (6-mer frequency, TF over GST control)
39 | GACCCA | 1.09 fold enrichment (6-mer frequency, TF over GST control)
